Results: the supplement of paper PMC12645437, “Orthogonal IMiD-Degron Pairs Induce Selective Protein Degradation in Cells” (ACS Chemical Biology, 2025)
In all, about 8,300 sequences were measured (“log2 fold change of degron read counts, EGFP-low vs EGFP+ sorted cells (limma voom), compound-induced degradation”: median about -1.1, highest 2% from about 3.2 on). The sample as a whole holds a higher share of the highest values than the screen did.

T1: CRBN, Q96SW2
T1 chain: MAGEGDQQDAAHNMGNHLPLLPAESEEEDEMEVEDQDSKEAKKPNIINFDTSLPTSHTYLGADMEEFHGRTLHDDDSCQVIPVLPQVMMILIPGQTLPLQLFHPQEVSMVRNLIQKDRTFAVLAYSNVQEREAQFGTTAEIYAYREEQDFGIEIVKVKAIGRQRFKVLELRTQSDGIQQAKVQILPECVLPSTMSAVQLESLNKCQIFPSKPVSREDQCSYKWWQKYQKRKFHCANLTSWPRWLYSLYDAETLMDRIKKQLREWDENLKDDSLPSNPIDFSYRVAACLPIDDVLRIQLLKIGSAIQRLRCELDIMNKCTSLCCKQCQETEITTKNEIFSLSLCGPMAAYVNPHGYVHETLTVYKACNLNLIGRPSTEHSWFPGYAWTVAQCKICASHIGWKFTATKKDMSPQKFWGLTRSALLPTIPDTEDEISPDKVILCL


Target: T1, CRBN, Q96SW2
Test: log2 fold change of degron read counts, EGFP-low vs EGFP+ sorted cells (limma voom), compound-induced degradation; higher = more compound-induced degradation of the degron-EGFP fusion; degrons are variants of IKZF1/3 zinc finger 2; compound dose not given here
Settings: Jurkat, 18 h
[1] = compound: compound 19 (5-tert-butyl-thalidomide)
[2] = compound: compound 22 (5-morpholino-thalidomide)
[3] = compound: compound 33 (diphenyl IMiD analogue)
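Also: pooled lentiviral library of zinc finger degron-EGFP fusions in mCherry-positive Jurkat cells, FACS-sorted after compound exposure, with degron abundance counted by next-generation sequencing.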

Sequence	log2 fold change of degron read counts [1]	log2 fold change of degron read counts [2]	log2 fold change of degron read counts [3]	log2 fold change of degron read counts (compound: thalidomide)
FTCNQCGALFTQKGNLLRHIKL [46F_47T_49N_50Q_52G_53A_54L_55F_67L_, Q9UKT9]	-2.64	-2.95	-1.35	-2.16
FRCEICGRWFTQKGNLLRHIKL [46F_47R_49E_50I_52G_53R_54W_55F_67L_, Q9UKT9]	-2.31	-2.38	-1.89	0.776
FFCPICGHAFTQKGNLLRHIKL [46F_47F_49P_50I_52G_53H_54A_55F_67L_, Q9UKT9]	-0.981	-1.5	-0.604	-1.29
FHCNQCGACFTQKGNLLRHIKL [46F_47H_49N_50Q_52G_53A_54C_55F_67L_, Q9UKT9]	-1.49	-1.87	-1.86	-2.37
LRCNQCGFLCTQKGNLLRHIKL [46L_47R_49N_50Q_52G_53F_54L_55C_67L_, Q9UKT9]	-1.18	-1.92	-1.55	-1.3
FLCSVCGHVFTQKGNLLRHIKL [46F_47L_49S_50V_52G_53H_54V_55F_67L_, Q9UKT9]	-2.42	-2.11	-2.5	-2.18
FFCEQCGAAFTQKGNLLRHIKL [46F_47F_49E_50Q_52G_53A_54A_55F_67L_, Q9UKT9]	0.842	1.01	0.32	-1.11
FTCNQCGAMFTQKGNLLRHIKL [46F_47T_49N_50Q_52G_53A_54M_55F_67L_, Q9UKT9]	-2.5	-2.41	-1.29	-1.58
FWCPQCGARFTQKGNLLRHIKL [46F_47W_49P_50Q_52G_53A_54R_55F_67L_, Q9UKT9]	0.926	3.08	0.0765	0.0591
FFCEVCGAQFTQKGNLLRHIKL [46F_47F_49E_50V_52G_53A_54Q_55F_67L_, Q9UKT9]	3.36	3.6	2.42	1.89
FTCEVCGAQFTQKGNLLRHIKL [46F_47T_49E_50V_52G_53A_54Q_55F_67L_, Q9UKT9]	-0.192	2.19	2.27	2.79
FGCEVCGAQFTQKGNLLRHIKL [46F_47G_49E_50V_52G_53A_54Q_55F_67L_, Q9UKT9]	3.18	2.36	1.12	0.866
FCCNQCGREFTQKGNLLRHIKL [46F_47C_49N_50Q_52G_53R_54E_55F_67L_, Q9UKT9]	-3.21	-3.01	-3.16	-3.5
FYCDVCGAIFTQKGNLLRHIKL [46F_47Y_49D_50V_52G_53A_54I_55F_67L_, Q9UKT9]	0.745	0.688	-0.626	-1.86
LYCEICGFWCTQKGNLLRHIKL [46L_47Y_49E_50I_52G_53F_54W_55C_67L_, Q9UKT9]	1.69	1.16	1.94	0.136
FNCEQCGAGFTQKGNLLRHIKL [46F_47N_49E_50Q_52G_53A_54G_55F_67L_, Q9UKT9]	-0.14	-2.54	-2.33	-2.8
FHCEICGAGFTQKGNLLRHIKL [46F_47H_49E_50I_52G_53A_54G_55F_67L_, Q9UKT9]	3.51	1.13	1.93	-0.622
FACEICGAGFTQKGNLLRHIKL [46F_47A_49E_50I_52G_53A_54G_55F_67L_, Q9UKT9]	3.75	1.86	0.304	0.339
FTCEICGAGFTQKGNLLRHIKL [46F_47T_49E_50I_52G_53A_54G_55F_67L_, Q9UKT9]	2.35	2.19	2.28	2.27
FRCEICGAGFTQKGNLLRHIKL [46F_47R_49E_50I_52G_53A_54G_55F_67L_, Q9UKT9]	2.78	1.83	2.46	1.7
FDCEICGAGFTQKGNLLRHIKL [46F_47D_49E_50I_52G_53A_54G_55F_67L_, Q9UKT9]	1.89	-1.13	-0.599	-0.0656
FICEICGAGFTQKGNLLRHIKL [46F_47I_49E_50I_52G_53A_54G_55F_67L_, Q9UKT9]	0.51	2.54	1.87	2.76
FNCEICGAGFTQKGNLLRHIKL [46F_47N_49E_50I_52G_53A_54G_55F_67L_, Q9UKT9]	3.46	0.722	-0.0429	-0.254
FFCEICGAGFTQKGNLLRHIKL [46F_47F_49E_50I_52G_53A_54G_55F_67L_, Q9UKT9]	3.51	2.9	1.61	0.677
FWCNICGAFFTQKGNLLRHIKL [46F_47W_49N_50I_52G_53A_54F_55F_67L_, Q9UKT9]	1.6	2.32	0.971	-0.294
FKCNVCGASFTQKGNLLRHIKL [46F_47K_49N_50V_52G_53A_54S_55F_67L_, Q9UKT9]	-1.29	-2.06	-3.02	-1.88
FFCNQCGRKFTQKGNLLRHIKL [46F_47F_49N_50Q_52G_53R_54K_55F_67L_, Q9UKT9]	-2.1	-2.17	-2	-2.57
FRCPVCGAFFTQKGNLLRHIKL [46F_47R_49P_50V_52G_53A_54F_55F_67L_, Q9UKT9]	-0.609	-0.0858	1.19	1.19
